From PubChem
The list is not random: actives were taken first. Their share in the collection is about 12%.
SARS PLP yeast = inhibitors of SARS-CoV papain-like protease in yeast | S. cerevisiae expressing SARS-CoV PLpro, growth rescue | Potency, µM (titrated, usually from 32.9 µM), hits mostly activators | 330,000 tested, 0.19% active | AID 485353; calls by dose curve; note: nearly all actives have a fitted effect of over 55% in size
Pf growth 48h = inhibits P. falciparum growth in the first generation, 48 h; 310,000 tested, 5.9% active; AID 504832; P. falciparum luciferase growth in erythrocytes, 48 h; Potency, µM (titrated, usually from 28.7 µM), usual class: inhibitors
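Parasite viability was followed by luminescence of a genomically integrated firefly luciferase. Cultures held 0.1% parasitemia at 2% hematocrit (final), incubated under 5% CO2 at 37 C.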
AmpC detergent = inhibitors of E. coli AmpC beta-lactamase with detergent | AmpC hydrolysis of nitrocefin, absorbance 480 nm, 0.01% Triton | Potency, µM (doses to about 114 µM), hits mostly inhibitors | 370,000 tested, 0.041% active | AID 485294; note: nearly all actives have a fitted effect of over 25% in size
Target sequence (P00811 whole entry, looked up): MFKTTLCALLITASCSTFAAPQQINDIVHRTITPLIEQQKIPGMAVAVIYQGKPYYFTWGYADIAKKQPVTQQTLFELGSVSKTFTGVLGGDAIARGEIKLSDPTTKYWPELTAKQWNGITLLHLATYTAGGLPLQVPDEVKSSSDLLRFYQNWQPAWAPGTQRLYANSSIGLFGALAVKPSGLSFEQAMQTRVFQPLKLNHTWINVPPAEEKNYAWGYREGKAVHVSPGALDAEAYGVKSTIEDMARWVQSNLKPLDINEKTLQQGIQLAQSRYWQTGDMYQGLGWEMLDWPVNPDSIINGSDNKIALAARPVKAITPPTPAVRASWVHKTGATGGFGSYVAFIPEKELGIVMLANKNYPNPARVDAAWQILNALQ
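AmpC (5.3 nM in the dispensed reagent) in 20 mM phosphate pH 7.0 with 0.01% (detergent screen) or 0.0001% Triton X-100 was preincubated with compounds for 15 min at room temperature. Nitrocefin was then added from an 800 uM solution, and hydrolysis was followed at 480 nm.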
AmpC no deterg = blocks E. coli AmpC beta-lactamase in detergent-free assay; P00811; AmpC nitrocefin hydrolysis, absorbance 480 nm, 0.0001% Triton; Potency, µM (top dose mostly 57.1 µM), actives largely listed as inhibitors; 330,000 tested, 0.52% active; AID 485341; note: nearly all actives have a fitted effect of over 20% in size
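AmpC (5.3 nM in the dispensed reagent) in 20 mM phosphate pH 7.0 with 0.01% (detergent screen) or 0.0001% Triton X-100 was preincubated with compounds for 15 min at room temperature. Nitrocefin was then added from an 800 uM solution, and hydrolysis was followed at 480 nm.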
Sm TGR inh = blocks Schistosoma mansoni thioredoxin glutathione reductase; Q962Y6; purified TGR, DTNB reduction, TNB absorbance 405 nm; Potency, µM (highest dose often 114 µM), usual class: inhibitors; 360,000 tested, 3% active; AID 485364; note: nearly all actives have a fitted effect of over 60% in size
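Kinetic colorimetric format: TGR-catalysed, NADPH-driven DTNB reduction monitored via TNB absorbance. Enzyme dispensed at 20 nM; compound exposure 15 min at room temperature before reaction start.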
Pf growth 96h = P. falciparum growth inhibition at 96 hour, primary screen for plastid delayed-death inhibitors; P. falciparum luciferase reporter growth, 96 h; AID 504834; 320,000 tested, 6.9% active; Potency, µM (doses to about 28.7 µM), usual class: inhibitors
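Readout is luminescence from an integrated firefly luciferase in P. falciparum. Red cells, 2% hematocrit and 0.05% parasitemia final, were cultured with compound through two parasite generations (96 hours) at 37 C, 5% CO2.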
Of the large screens only hits and unclear results are named; the others gave an inactive call. Unless noted, calls come from the whole dose curve; as a rule, active = well fitted curve in the direction sought with a large enough effect; inconclusive = small, poorly fitted or top-dose-only effect, or another doubt; inactive = no such curve, though single readings can be large; an effect the other way counts as inactive or inconclusive.

COc1cc(Cl)c(C)cc1NC(=O)CCN1C(=O)NC(C)(C)C1=O	none
COc1ccc(N(C)S(=O)(=O)c2cccc(C(=O)N3CCN(S(=O)(=O)c4ccc(C)cc4)CC3)c2)cc1	Pf growth 48h 5.86µM, Pf growth 96h 2.62µM
COc1ccccc1N1CCN(C(=O)c2c(-c3c(F)cccc3Cl)noc2C)CC1	Pf growth 48h inconclusive, Pf growth 96h 11.7µM
Clc1ccc(SCc2cn3ccsc3n2)cc1	Pf growth 96h 10µM
O=C(Nc1ccc(F)cc1)Nc1nnc(Cc2ccccc2)s1	Pf growth 48h inconclusive, Pf growth 96h 4.7µM
O=c1nc(-c2ccccc2)c2cc(SC(F)F)ccc2[nH]1	Pf growth 48h inconclusive
CCNC(=S)N/N=C/c1sc(N2CCCCC2)nc1-c1cccs1	Pf growth 48h 0.262µM, Pf growth 96h 0.165µM
Cc1cc(N2CCN(C)CC2)nc2ccc(NC(=S)N3CCCCCC3)cc12	Pf growth 48h inconclusive
CN1CCN(Cc2ccc(Sc3ccc(Cl)cc3)c([N+](=O)[O-])c2)CC1	Pf growth 48h inconclusive, Pf growth 96h 0.165µM
COc1ccc(C2c3ccc4ccccc4c3Oc3ncn4nc(Cc5ccccc5)nc4c32)cc1OC (stereo not given)	Pf growth 48h inconclusive
O=C(NCc1ccc2c(c1)OCO2)c1ccncc1	SARS PLP yeast 16µM (no result: Pf growth 48h)
CC(C)NC(=O)CSc1nc2ccccc2n1CC(=O)N(C(C)C)C(C)C	Pf growth 96h 4.1µM
CC(C)Cc1ccc(/C=C/C(=O)NC2CC2)cc1	Pf growth 48h inconclusive, Pf growth 96h 2.1µM
COc1cc(/C=C(\C#N)c2nc3ccccc3c(=O)[nH]2)cc(OC)c1OC	none (no result: SARS PLP yeast, Pf growth 48h, AmpC no deterg, Pf growth 96h)
O=C(CCCN1CC=C(n2c(=O)[nH]c3ccccc32)CC1)c1ccc(F)cc1	Pf growth 48h 8.3µM, AmpC detergent inconclusive, Pf growth 96h 3.3µM
Cc1cccc(N2CCN(S(=O)(=O)c3c(C)[nH]c(C)c3C(=O)N3CCCC3)CC2C)c1 (stereo not given)	Pf growth 96h inconclusive
COc1ccc([C@@H]2[C@@H]3C(=O)N(C(C)(C)C)C(=O)[C@@H]3[C@]3(Cc4ccc(Cl)cc4)C(=O)N(c4ccc(OC)cc4)C(=O)N23)cc1	Pf growth 48h inconclusive, Pf growth 96h 13µM
CCC(C)(Oc1ccc(C2(c3ccc(OC(C)(CC)C(=O)O)cc3)CCCCC2)cc1)C(=O)O (stereo not given)	Pf growth 96h inconclusive (no result: SARS PLP yeast, AmpC detergent, AmpC no deterg, Sm TGR inh)
COC(=O)CSc1nc2c(cnn2-c2ccc(F)cc2)c(=O)[nH]1	none
CCC1=C(OC(=O)N(CC)CC)N2C(=O)OC(=NCC(=O)OC)[C@]2(Cc2ccccc2)[C@H]2C1=CC[C@H]1C(=O)N(CC(=O)OC)C(=O)[C@H]12	Pf growth 48h 12µM, Pf growth 96h inconclusive
O=C(CC(Sc1ccc(Br)cc1)C(=O)O)c1ccc(F)cc1 (stereo not given)	Sm TGR inh 0.63µM, Pf growth 96h inconclusive (no result: Pf growth 48h)
Cc1nnc(NC(=O)CCC(=O)NCc2cccs2)s1	none
COCCn1nnnc1CN1CCN(C(=O)c2ccco2)CC1	none
Cc1cc2ccccc2n1CCNC(=O)c1ccc(Br)o1	Pf growth 48h inconclusive, Sm TGR inh 12.6µM, Pf growth 96h inconclusive
O=C(NC1CCN(Cc2ccccc2)CC1)c1cn(-c2ccccc2)nc1-c1cccnc1	Pf growth 48h 3.7µM, AmpC detergent inconclusive, Pf growth 96h 2.33µM
Cc1nc(-c2cccnc2)sc1CCNS(=O)(=O)c1ccc(F)cc1	none (no result: SARS PLP yeast, Pf growth 48h, AmpC no deterg, Pf growth 96h)
CCOc1ccc(NC(=O)N[C@@H](Cc2ccccc2)C(=O)O)cc1	none
O=C1C(Cc2ccccc2)C(c2ccccc2)N1c1ccccc1 (stereo not given)	Pf growth 48h inconclusive, Pf growth 96h 10µM
CC(C)Cn1cc(NC(=O)NCc2ccccc2Cl)c2ccccc2c1=O	none (no result: SARS PLP yeast, Pf growth 48h, AmpC no deterg, Pf growth 96h)
Cc1cccc(C)c1NC(=O)C1(N(Cc2ccco2)C(=O)Cn2nnnc2N)CCCCC1	Pf growth 96h 6.6µM
Cc1ccc(-c2cn3cccnc3n2)cc1NC(=O)c1ccc(Br)o1	Pf growth 96h inconclusive
COC(=O)[C@H](Cc1ccccc1)NC(=O)C1CCN(C(=O)[C@H](C)NS(=O)(=O)c2ccc(C)cc2)CC1	Pf growth 48h inconclusive, Pf growth 96h inconclusive
CCN(CC)CCC#CC1(O)c2ccccc2-c2ccccc21	Pf growth 96h 3.3µM
COc1ccc(-c2ccc(CCC(=O)O)n2CC(=O)Nc2cccc(C(F)(F)F)c2)cc1	none (no result: SARS PLP yeast, Pf growth 48h, AmpC no deterg, Pf growth 96h)
CCS(=O)(=O)Nc1cccc(C2=NN(S(=O)(=O)CC)C(c3cccs3)C2)c1 (stereo not given)	Pf growth 48h inconclusive, Pf growth 96h 13.1µM
O=C1c2ccccc2C(=O)N1CCCC[C@]12Cc3ccccc3C(O1)c1c(c3ccccc3oc1=O)O2	Pf growth 48h inconclusive, AmpC detergent inconclusive, AmpC no deterg 2.8µM, Pf growth 96h inconclusive
O=C(CC(Cc1ccccc1)C(=O)O)Nc1ccccc1 (stereo not given)	none
CCn1nnc(NC(=O)c2ccco2)n1	AmpC detergent inconclusive
O=C(c1ccc2c(=O)n3c(nc2c1)CCCCC3)N1CCN(c2ccccc2)CC1	none
CC(C)(C)c1ccc(C(=O)OCC(=O)NC2CC2)cc1	Pf growth 48h 9.3µM, Pf growth 96h inconclusive
O=C(O)c1cccc(N2C(=O)c3cccc4cccc(c34)C2=O)c1	none
CCOc1ccc(NC(=O)CN2C(=O)CC(C)Sc3ccccc32)cc1 (stereo not given)	none (no result: SARS PLP yeast, Pf growth 48h, AmpC no deterg, Pf growth 96h)
COCCn1c(=NC(=O)c2ccc(S(=O)(=O)N3CCOCC3)cc2)sc2cc(S(N)(=O)=O)ccc21	Pf growth 48h inconclusive, AmpC detergent inconclusive, Pf growth 96h 8.3µM
CC(=O)N=c1c(C#N)cc2c(=O)n3cccc(C)c3nc2n1CCCOC(C)C	Pf growth 48h inconclusive, Pf growth 96h 10µM
Cc1ccc2cc(CN(CC(C)C)S(=O)(=O)c3cccc4nonc34)c(=O)[nH]c2c1	Pf growth 48h inconclusive, Pf growth 96h 10.4µM
